Test results: PubChem BioAssay AID1159580 (chemical genetic matrix, 2015)
Hit rate of the full screen: of about 5,500 compounds, about 2,000 (36%) were called active. Another 18% or so got no clear call; they are omitted. No stated cut-off is given here; in the data, active means normalized growth mostly below about 0.91 (no sharp cut-off); inconclusive means no clear call, values can overlap the other calls; inactive means mostly above about 0.92. This is one part of the list.

Experiment: chemical genetic growth profiling, strain panel (AID 1159580);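 further: tested at 20 µM; growth read once vehicle control cultures reached saturation at 30 °C; 1 = growth at the plate median or of vehicle wells; lower values mean less growth of the strain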
Conditions: growth OD

Measured: normalized growth

CC(=O)O[C@H]1CC[C@]2(C)C3CC[C@@]4(C)C(CC5O[C@@]6(CCC(C)CO6)[C@@H](C)C54)C3CC[C@@H]2C1 (stereo partly specified)
inactive: S. cerevisiae deletion strains, locus YJR066W, strain TOR1, hits give low values 0.946 | S. cerevisiae deletion strains, locus YJR075W, strain HOC1, hits give low values 0.982 | S. cerevisiae deletion strains, locus YKL009W, strain mrt4, hits give low values 1.04 | S. cerevisiae deletion strains, locus YKL068W, hits give low values 1 | S. cerevisiae deletion strains, locus YKL160W, strain elf1, hits give low values 1.01 | S. cerevisiae deletion strains, locus YKL190W, strain CNB1, hits give low values 1 | S. cerevisiae deletion strains, locus YKR001C, strain vps1, hits give low values 0.998 | S. cerevisiae deletion strains, locus YKR026C, strain gcn3, hits give low values 1.02 | S. cerevisiae deletion strains, locus YKR091W, strain srl3, hits give low values 1.02 | S. cerevisiae deletion strains, locus YLL001W, strain dnm1, hits give low values 1.01 | S. cerevisiae deletion strains, locus YLL026W, hits give low values 1.02 | S. cerevisiae deletion strains, locus YLL041C, strain sdh2, hits give low values 1.02 | S. cerevisiae deletion strains, locus YLR027C, strain aat2, hits give low values 1 | S. cerevisiae deletion strains, locus YLR039C, strain RIC1, hits give low values 0.992 | S. cerevisiae deletion strains, locus YLR058C, strain SHM2, hits give low values 0.993 | S. cerevisiae deletion strains, locus YLR102C, strain apc9, hits give low values 0.991 | S. cerevisiae deletion strains, locus YLR113W, strain HOG1, hits give low values 0.963 | S. cerevisiae deletion strains, locus YLR221C, strain rsa3, hits give low values 1.03 | S. cerevisiae deletion strains, locus YLR258W, strain gsy2, hits give low values 1.01 | S. cerevisiae deletion strains, locus YLR262C, strain YPT6 (second series), hits give low values 1.01 | S. cerevisiae deletion strains, locus YLR268W, strain sec22, hits give low values 0.998 | S. cerevisiae deletion strains, locus YLR320W, strain mms22, hits give low values 1.03 | S. cerevisiae deletion strains, locus YLR330W, strain CHS5, hits give low values 0.984 | S. cerevisiae deletion strains, locus YLR342W, strain FKS1 (second series), hits give low values 1.01 | S. cerevisiae deletion strains, locus YLR342W, strain FKS1, hits give low values 1.03 | S. cerevisiae deletion strains, locus YLR357W, strain rsc2, hits give low values 1.01 | S. cerevisiae deletion strains, locus YLR370C, strain arc18, hits give low values 1.02 | S. cerevisiae deletion strains, locus YLR371W, strain rom2, hits give low values 0.99 | S. cerevisiae deletion strains, locus YLR384C, strain iki3, hits give low values 0.99 | S. cerevisiae deletion strains, locus YLR418C, strain cdc73, hits give low values 0.947 | S. cerevisiae deletion strains, locus YML016C, strain PPZ1, hits give low values 0.992 | S. cerevisiae deletion strains, locus YML032C, strain rad52, hits give low values 0.977 | S. cerevisiae deletion strains, locus YML120C, strain ndi1, hits give low values 1.03 | S. cerevisiae deletion strains, locus YML124C, strain tub3, hits give low values 0.979 | S. cerevisiae deletion strains, locus YMR058W, strain fet3, hits give low values 1.01 | S. cerevisiae deletion strains, locus YMR078C, strain ctf18, hits give low values 1 | S. cerevisiae deletion strains, locus YMR125W, strain sto1, hits give low values 1.03 | S. cerevisiae deletion strains, locus YMR129W, hits give low values 1 | S. cerevisiae deletion strains, locus YMR205C, strain PFK2, hits give low values 0.999 | S. cerevisiae deletion strains, locus YMR223W, strain ubp8, hits give low values 0.984 | S. cerevisiae deletion strains, locus YMR231W, strain pep5, hits give low values 1.01 | S. cerevisiae deletion strains, locus YMR263W, strain SAP30, hits give low values 0.996 | S. cerevisiae deletion strains, locus YMR307W, strain GAS1, hits give low values 1.12 | S. cerevisiae deletion strains, locus YNL067W, strain RPL9B, hits give low values 0.98 | S. cerevisiae deletion strains, locus YNL071W, strain lat1, hits give low values 1 | S. cerevisiae deletion strains, locus YNL128W, strain TEP1, hits give low values 0.998 | S. cerevisiae deletion strains, locus YNL153C, strain GIM3, hits give low values 0.984 | S. cerevisiae deletion strains, locus YNL183C, strain NPR1, hits give low values 0.964 | S. cerevisiae deletion strains, locus YNL209W, strain ssb2, hits give low values 1 | S. cerevisiae deletion strains, locus YNL233W, strain BNI4, hits give low values 1.02 | S. cerevisiae deletion strains, locus YNL248C, strain rpa49, hits give low values 1.02 | S. cerevisiae deletion strains, locus YNL250W, strain rad50, hits give low values 0.975 | S. cerevisiae deletion strains, locus YNL271C, strain bni1, hits give low values 0.989 | S. cerevisiae deletion strains, locus YNL298W, strain CLA4, hits give low values 1 | S. cerevisiae deletion strains, locus YNL307C, strain MCK1, hits give low values 0.996 | S. cerevisiae deletion strains, locus YNL322C, strain KRE1 (second series), hits give low values 1.03 | S. cerevisiae deletion strains, locus YNR049C, strain mso1, hits give low values 0.995 | S. cerevisiae deletion strains, locus YNR052C, strain pop2, hits give low values 0.983 | S. cerevisiae deletion strains, locus YOL012C, strain htz1 0.761 | S. cerevisiae deletion strains, locus YOL147C, strain pex11, hits give low values 0.986 | S. cerevisiae deletion strains, locus YOR001W, strain rrp6, hits give low values 1.01 | S. cerevisiae deletion strains, locus YOR061W, strain CKA2, hits give low values 0.999 | S. cerevisiae deletion strains, locus YOR069W, strain VPS5, hits give low values 0.983 | S. cerevisiae deletion strains, locus YOR070C, strain gyp1, hits give low values 1.02 | S. cerevisiae deletion strains, locus YOR080W, strain dia2, hits give low values 1.01 | S. cerevisiae deletion strains, locus YOR083W, strain WHI5, hits give low values 1.04 | S. cerevisiae deletion strains, locus YOR106W, strain vam3, hits give low values 1.02 | S. cerevisiae deletion strains, locus YOR136W, strain idh2, hits give low values 0.993 | S. cerevisiae deletion strains, locus YOR144C, strain elg1, hits give low values 0.994 | S. cerevisiae deletion strains, locus YOR184W, strain ser1, hits give low values 1.03 | S. cerevisiae deletion strains, locus YOR231W, strain MKK1, hits give low values 0.988 | S. cerevisiae deletion strains, locus YOR265W, strain rbl2, hits give low values 1.02 | S. cerevisiae deletion strains, locus YOR270C, strain vph1, hits give low values 1 | S. cerevisiae deletion strains, locus YOR290C, strain snf2, hits give low values 1.03 | S. cerevisiae deletion strains, locus YOR316C, strain cot1, hits give low values 0.989 | S. cerevisiae deletion strains, locus YPL051W, strain arl3, hits give low values 1.02 | S. cerevisiae deletion strains, locus YPL078C, strain atp4, hits give low values 1.04 | S. cerevisiae deletion strains, locus YPL106C, strain sse1, hits give low values 0.978 | S. cerevisiae deletion strains, locus YPL240C, strain hsp82, hits give low values 1 | S. cerevisiae deletion strains, locus YPL256C, strain CLN2, hits give low values 0.957 | S. cerevisiae deletion strains, locus YPR119W, strain clb2, hits give low values 0.984 | S. cerevisiae deletion strains, locus YPR141C, strain kar3, hits give low values 0.98 | S. cerevisiae deletion strains, locus YPR163C, strain tif3, hits give low values 0.986 | S. cerevisiae deletion strains, locus YPR167C, strain met16, hits give low values 1 | S. cerevisiae deletion strains, strain wtn01, hits give low values 1.01 | S. cerevisiae strains, strain wild type, hits give low values 1.01
